# A number with no mark means an inactive call.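 Rule for the calls: active = MAPPIT score above the 99th percentile of random reference set scores in the same batch; inactive = at or below it.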
# Legend:
# Assay in all cases: MAPPIT interaction score (arbitrary units); higher = stronger binary interaction signal, active = hit call of the paper
# ACOX1 = conditions: MAPPIT configuration: N-N; pair source set: Curagen_low_conf
# Method: (§1)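 MAPPIT in HEK293T cells: Drosophila bait and prey ORFs (from the FlyBi ORF collection) were co-transfected in quadruplicate, with two wells stimulated by erythropoietin. Interaction-dependent JAK-STAT activation was read out with a STAT-responsive firefly luciferase reporter. Positive calls use the 99th percentile of random reference set (RRS) scores within each batch […]. Batches Dvs01 and Dvs02 used the N-N configuration and Dvs04 the N-C configuration. Pairs come from FlyBi screens, CuraGen, DPiM, Finley Y2H, Lit-BM-16, Lit-BS-16 and RRS.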
# mbo = conditions: pair source set: Lit-BM-16
# Method: as §1
# AP-1mu = conditions: MAPPIT configuration: N-C; pair source set: screen_4
# Method: as §1
# HLH54F = conditions: MAPPIT configuration: N-N; pair source set: Curagen_low_conf
# Method: as §1
# CG17377 = conditions: MAPPIT configuration: N-C; pair source set: screen_4
# Method: as §1
# Mst87F = conditions: MAPPIT configuration: N-N; pair source set: screen_2
# Method: as §1
# lawc = conditions: MAPPIT configuration: N-C; pair source set: screen_3
# Method: as §1
# AP-2alpha = conditions: MAPPIT configuration: N-N; pair source set: DPIM
# Method: as §1
# CG9667 = conditions: MAPPIT configuration: N-N; pair source set: DPIM
# Method: as §1
# ATPCL = conditions: MAPPIT configuration: N-N
# Method: as §1
# Cka = conditions: MAPPIT configuration: N-N; pair source set: Curagen_low_conf
# Method: as §1
# CycK = conditions: MAPPIT configuration: N-N; pair source set: Finley_Y2H
# Method: as §1
# Dsp1 = conditions: pair source set: RRS
# Method: as §1
# Fkbp12 = conditions: MAPPIT configuration: N-N; pair source set: Lit-BS-16
# Method: as §1
# dod = conditions: MAPPIT configuration: N-N; pair source set: screen_1
# Method: as §1
# eIF4E3 = conditions: MAPPIT configuration: N-N; pair source set: Curagen_high_conf
# Method: as §1
# 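Note: HEK293T cells with Epo stimulation, STAT-responsive firefly luciferase reporter, fold induction versus unstimulated cells divided by the larger fold induction of two negative controls lacking either bait or prey.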
binder,measurement,setting,value
emb (protein) MATMLTSDEAGKLLDFSQKLDINLLDKIVEVVYTAQGEQLRLAQSILTTLKEHPEAWTRVDSILEYSQNQRTKFYALQILEEVIKTRWKVLPRNQCEGIKKYVVSLIIKTSSDPIVMEQNKVYLNKLNMILVHILKREWPRNWETFISDIVGASKTNESLCMNNMVILKNLSEEVFDFSQGQITQTKAKHLKDTMCSEFSQIFTLCSFVLENSMNAALIHVTLETLLRFLNWIPLGYIFETQQIETLIFKFLSVPMFRNVTLKCLSEIAGLTAANYDENFATLFKDTMVQLEQIVGQNMNMNHVFKHGSDTEQELVLNLAMFLCTFLKEHGKLVEDAKYVDYLNQALMYLVMISEVEDVEVFKICLEYWNSLVEDLYNSEFFHPTLESTKRQQVYPRRRFYAPILSKVRFIMISRMAKPEEVLVVENENGEVVREFMKDTNSINLYKNMRETLVFLTHLDSVDTDRIMTLKLLNQVNGSEFSWKNLNTLCWAIGSISGAFCEEDEKRFLVTVIKDLLGLCEQKKGKDNKAIIASNIMYVVGQYPRFLRAHWKFLKTVVNKLFEFMHETHDGVQDMACDTFIKIAIKCRRYFVTIQPNEACTFIDEILTTMSSIICDLQPQQVHTFYEAVGYMISAQVDQVQQDVLIERYMQLPNQVWDDIISRASKNVDFLKNMTAVKQLGSILKTNVAACKALGHAYVIQLGRIYLDMLNVYKITSENIIQAIEVNGVNVNNQPLIKTMHVVKKETLNLISEWVSRSNDNQLVMDNFIPPLLDAILLDYQRCKVPSAREPKVLSAMAIIVHKLRQHITNEVPKIFDAVFECTLDMINKNFEDFPQHRLSFYELLQAVNAHCFKAFLNIPPAQFKLVFDSVVWAFKHTMRNVADMGLNILFKMLQNLDQHPGAAQSFYQTYFTDILMQIFSVVTDTSHTAGLPNHAIILAYMFSLVENRKITVNLGPIPDNMIFIQEYVASLLKSAFTHLSDNQVKVFVTGLFNLDENVQAFKEHLRDFLIQIREATGEDDSDLYLEEREAALAEEQSNKHQMQRNIPGMLNPHELPEDMQDE,MAPPIT interaction score,ACOX1,1.6
same,MAPPIT interaction score,mbo; MAPPIT configuration: N-C,1.34
same,MAPPIT interaction score,mbo; MAPPIT configuration: N-N,1.54
TfIIB (protein) MASTSRLDNNKVCCYAHPESPLIEDYRAGDMICSECGLVVGDRVIDVGSEWRTFSNEKSGVDPSRVGGPENPLLSGGDLSTIIGPGTGSASFDAFGAPKYQNRRTMSSSDRSLISAFKEISSMADRINLPKTIVDRANNLFKQVHDGKNLKGRSNDAKASACLYIACRQEGVPRTFKEICAVSKISKKEIGRCFKLTLKALETSVDLITTADFMCRFCANLDLPNMVQRAATHIAKKAVEMDIVPGRSPISVAAAAIYMASQASEHKRSQKEIGDIAGVADVTIRQSYKLMYPHAAKLFPEDFKFTTPIDQLPQM,MAPPIT interaction score,AP-1mu,1.05
same,MAPPIT interaction score,HLH54F,-0.376
spin (protein) MSLKHQKQSYQPLPTAAAMDNPAMIQSSGSSGSSSSEEGGSREDVANLSPLGLPTTYSSQQLMPSDTDSMEEERHRLRPHHHHHHPLGEHHHIPGIPPSAVVPSRLSSVGRSQWFTVTVLCFVNLINYMDRFTIAGVLTDVRNDFDIGNDSAGLLQTVFVISYMVCAPIFGYLGDRYSRPWIMAVGVGLWSTTTLLGSFMKQFGWFIAFRALVGIGEASYSTIAPTIISDLFVHDMRSKMLALFYFAIPVGSGLGYIVGSKTAHLANDWRWALRVTPILGIVAVFLILLIKDPVRGHSEGSHNLEATTYKQDIKALVRNRSFMLSTAGFTCVAFVAGALAWWGPSFIYLGMKMQPGNENIVQDDVAFNFGVITMLAGLLGVPLGSFLSQYLVKRYPTADPVICAFGLLVSAPLLTGACLLVNSNSVGTYALIFFGQLALNLNWAIVADILLYVVVPTRRSTAEAFQILISHALGDAGSPYLVGAISEAIMKHLHKNPSDSGLTTELRSMSQVAGSAISNATQVIAEATTSLMETARSSASQEYSDVEQFEGLQYALFSTSFVEVLGGIFFIFTACFIIKDKYNATRGLQDATAQQQQRDERGQIA,MAPPIT interaction score,AP-1mu,2.01
same,MAPPIT interaction score,CG17377,1.62
same,MAPPIT interaction score,Mst87F,2.13
same,MAPPIT interaction score,lawc,1.7
Cp38 (protein) MTRSTYIWALAACLIACASANYGSSQGYGPESGSGASDGGADAASAAAAAAGGAGGAGGEYGGANAGAGALESGADAAGVAQAGQSSYGSDQNIPYKPVNTKGNTLTSSITYPQNKGEILIHRPAPIIVKRPPTKVLVNHPPLVVKPAPVVLHKPPAIVLRKVYVKHHPRRVKVEPVFVNVVKPPAEKYFVNENKQGYGQGSQSHGHGHGHGGHGHGHSGHGHGGHGAGPHGPGPHDGGRALPAYASGADSAAASAGYQLLQSGNQGLSALANIAGEREGPYGPAPSHQHYSAGPAGHGGYAAPAY,MAPPIT interaction score,AP-1mu,0.503
CG10417 (protein) MGAYLSHPKTDKTSTDQFNELLAVGASSMQGWRNSQEDAHNSILNFDNNTSFFAVYDGHGGAEVAQYCADKLPHFLKNLETYKNGQFEVALKEAFLGFDKTLLDPSIVSILKILAGEHNFVDAEADDYEEEDLAELQEESNLPLNEVLEKYKGLPQKKDLDLKSSDHKENFKMRSPYFRGRRAAALAAEATNKAVMDPSAKPDGSSTSAAAAAAALSADGVANSRNPSNVVNPMAGADSNTTTSINDLSTKNAALKDDSVNDQNEGSNGTDFKHTLVSSSNKKLFATGSNDMTELNQSSKNEFTNSSTSKEFERNINSSQDDEFTDDDADYEENDNVKSPDTSSAESSDCTENDDDGDEDGNEDSDEEETDEDQMANDNFCANMIEEPGKDSGCTAVVCLLQGRDLYVANAGDSRCVISRSGQAIEMSIDHKPEDDEEASRIIKAGGRVTLDGRVNGGLNLSRALGDHAYKTNVTLPAEEQMISALPDIKKLIITPEDEFMVLACDGIWNYMSSEEVVEFVRCRLKDNKKLSTICEELFDNCLAPNTMGDGTGCDNMTAVIVQFKKKLQELQSTIPPNQTEDKLLKTSENVSHSLNDQSASKRCASQNADADDEILEKNNSKRLKTDLEQENIKDRTPSPSNQNEDPTQKAIKEVTIIVSSS,MAPPIT interaction score,AP-2alpha,0.508
same,MAPPIT interaction score,CG9667,0.00387
PAN3 (protein) MCSTYGLLSFEFSDTAAMDPIFFSPTNGIPSESKLATYMNRQNVATPSGYGLNNGFSLLNLDSPLNKKSQVTPQSPEFIPTRLGSTPNFYAPYHNAPMQLSNGLNGVNGLTAAAAAAAAAAAAAAAAVPSSTSSASSASVTISKTANGGASMLALQKTASIASVTIAQQQPQHPQKQQQHPPSVGGGAVSAASAPIAISGAPPNPAAAPFVSSMSAQTPLKGRGAMMRQESPTAAMISGAGPGEKSPPHGMTPHGASPIPSALPTSVHQENVGGTIYFYPTANAQNSQPVVNSMVVDGTHPALHGVSAVAPMSAGVPAAMMYTGHVYPGPSSNVVTMQPKTLLESAFFMPDEMRAEVLARNEISNLIMDAAEAAQHALPLEVENYHALYPLEPPAQPLHAKLTFPATTYRATHNTTGYKYCLRRIHGFRLQSTKCMTLVEMWKKLQHTNVVQLREVFTTKAFGDNSLVLVYDYHPGSQTLLAKYFTPAPETNGYTDPFQGEARPFSHKSNMQRTSNGPLLPEATIWSIIMQLTAGLKAIHHAGLACKVLDPTKIIVTGKRVRFSSCCISDITQFDPNASNPLALVNMHQQDDLTALGRLVLALACRCLQSVQRDNVQSSIDMVTRNYSTDLRNFIVYLFTTNNRRSVTDLMPMIGARFYTQLDALQSKIDMQEDELAKEMENGRLYRILVKLNSINERPDFNLDCTWSETGDRYMLKLFRDYLFHSVTEDGRPWLDHAHIVQCLNKLDAGSIERVQLMSRDEQSVLIVSYAELKNCLENAFSELMSSAAN,MAPPIT interaction score,ATPCL; pair source set: Curagen_high_conf,0.129
same,MAPPIT interaction score,ATPCL; pair source set: Lit-BS-16,0.112
same,MAPPIT interaction score,Cka,-0.663
same,MAPPIT interaction score,CycK,3.73 (active)
same,MAPPIT interaction score,Dsp1; MAPPIT configuration: N-C,0.178
same,MAPPIT interaction score,Dsp1; MAPPIT configuration: N-N,-0.667
same,MAPPIT interaction score,Fkbp12,1.71
same,MAPPIT interaction score,dod,2.85 (active)
same,MAPPIT interaction score,eIF4E3,2.53 (active)

# — the supplement of paper PMC10105736
